Gal4-VP16 FLuc: inhibits Gal4-VP16 luciferase reporter, ROR gamma counter-screen; Potency, µM (top dose mostly 53.6 µM), hits mostly inhibitors; Drosophila S2 Gal4-VP16 UAS-luciferase, luminescence, 20 h; 3.5% of 310,000 active;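 note: Gal4-VP16 expression switched on by copper sulfate through the metallothionein promoter; nearly all actives have a fitted effect of over 50% in size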
TGFb inhibitor: blocks TGF-b signaling | 1.2% of 410,000 active | AID 588855 | HepG2 CAGA-GFP TGF-b/SMAD3 reporter, GFP fluorescence, 18 h; TGF-beta stimulated, 500 pg/mL final | Potency, µM (highest dose often 46.1 µM), usual class: inhibitors; note: nearly all actives have a fitted effect of over 65% in size
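Per well, imaged GFP fluorescence of HEPG2 CAGA-GFP cells gives the signal; cells get compound, then TGF-beta (500 pg/mL final), 18 h at 37 degrees C; %Activity versus -TGF-beta and +DMSO controls.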
HepG2 viability: counter-screen for TGF-b inhibitors: cytotoxicity in HepG2 cells; HepG2 CAGA-GFP viability, ATP luminescence, 18 h; Potency, µM (doses to about 46.1 µM), hits mostly cytotoxic; 0.76% of 410,000 active; AID 588856
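CellTiter-Glo luminescence gave cytotoxicity after 18 hours at 37 degrees C. The cells were HepG2 CAGA-GFP in 1% FBS DMEM, stimulated with 500 pg/mL TGF-beta after compound addition. %Activity was normalised to no-cell wells (complete cell-killing) and DMSO (no toxicity), and curves were fitted and classified.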
RORgamma inh: ROR gamma (mouse) transcription inhibition; P51450; Drosophila S2 Gal4-RORgamma UAS-luciferase reporter, 20 h; Potency, µM (doses to about 53.6 µM), hits mostly inhibitors; 5.4% of 310,000 active; AID 2551; note: nearly all actives have a fitted effect of over 60% in size
Target sequence (P51450 whole entry, looked up, the tested form may be a part): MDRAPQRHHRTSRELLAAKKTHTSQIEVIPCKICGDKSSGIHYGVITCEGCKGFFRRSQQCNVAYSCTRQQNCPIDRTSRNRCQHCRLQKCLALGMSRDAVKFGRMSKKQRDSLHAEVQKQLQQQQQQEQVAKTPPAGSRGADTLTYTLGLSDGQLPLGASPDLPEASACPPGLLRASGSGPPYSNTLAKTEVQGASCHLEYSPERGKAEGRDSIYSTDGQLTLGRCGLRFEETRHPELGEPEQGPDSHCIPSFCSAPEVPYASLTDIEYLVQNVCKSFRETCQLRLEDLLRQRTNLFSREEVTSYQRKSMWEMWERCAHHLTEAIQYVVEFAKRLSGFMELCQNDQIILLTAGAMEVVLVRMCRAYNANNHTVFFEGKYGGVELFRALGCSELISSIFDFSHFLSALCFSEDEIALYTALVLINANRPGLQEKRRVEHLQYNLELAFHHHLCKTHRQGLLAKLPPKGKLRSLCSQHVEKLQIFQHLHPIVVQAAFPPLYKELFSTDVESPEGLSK
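Read-out: Photinus luciferase luminescence; inhibitors lower reporter signal. Insect Schneider cells with Gal4-ROR gamma fusion under metallothionein promoter, UAS reporter; 700 uM final copper sulfate induction, 20 hr, ambient temperature.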
ATXN2 expr inh: reduces ATXN2 reporter expression in HEK-293 cells. HEK-293 ATXN2-luciferase reporter, luminescence, 24 h. AID 1745845. 0.72% of 360,000 active. Potency, µM (titrated, usually from 57 µM), most hits filed as inhibitors; note: nearly all actives have a fitted effect of over 55% in size
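qHTS (up to 57 uM final) was run with 24 h compound exposure of reporter cells at 37 °C. Each well was multiplexed: SteadyGlo luminescence measured ATXN2-luciferase expression after a fluorogenic Gly-Phe-AFC viability readout (25 uM final).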
S2 tox: viability counter-screen for ATXN expression inhibitors; S2 cells (HEK-293 line with an ATXN2-luciferase reporter) viability, CellTiter-Fluor protease fluorescence, 24 h; Potency, µM (highest dose often 56.7 µM), usual class: cytotoxic; 0.49% of 400,000 active; AID 651635; note: nearly all actives have a fitted effect of over 40% in size
Large screens that a line does not name were inactive. A selection: hits, their analogues and other compounds. The true share with any hit is near 6.3%. Calls come from the whole dose curve; as a rule, active = well fitted curve in the direction sought with a large enough effect; inconclusive = small, poorly fitted or top-dose-only effect, or another doubt; inactive = no such curve, though single readings can be large; an effect the other way counts as inactive or inconclusive.

COc1ccc(-n2ccnc2CN2CCCC(CO)(Cc3cccc(OC)c3)C2)cc1 (configuration not stated)	TGFb inhibitor inconclusive, RORgamma inh 11µM
COc1ccc(/C(C)=N/OC/C(O)=C(\C#N)c2nc3ccccc3[nH]2)c(OC)c1	Gal4-VP16 FLuc inconclusive, RORgamma inh 20µM
CC(C)C(=O)Nc1ccc(/C=C2\C=Cc3ccccc32)cc1	none (no result: Gal4-VP16 FLuc, RORgamma inh, ATXN2 expr inh, S2 tox)
CN(Cc1ccccc1)C(=S)NC(=O)C1CCCCC1	none (no result: ATXN2 expr inh)
COc1cc(=O)n2c(c1C(=O)N(C)Cc1nonc1C)CCN(C(=O)c1ccc(C)c(C)c1)CC2	none (no result: Gal4-VP16 FLuc, TGFb inhibitor, HepG2 viability, RORgamma inh, ATXN2 expr inh)
CCNC(=O)c1cc2c(-c3cc(OCCN4CCCC4)c(Cl)cc3Cl)nc(N)nc2s1	ATXN2 expr inh 1.4µM (no result: Gal4-VP16 FLuc, TGFb inhibitor, HepG2 viability, RORgamma inh, S2 tox)
COc1ccc(-n2c(=O)c3c4c(sc3n(Cc3ccc(F)cc3)c2=O)CN(C(C)=O)CC4)c(OC)c1	TGFb inhibitor inconclusive (no result: Gal4-VP16 FLuc, RORgamma inh)
O=C(CCCCl)NC(=S)Nc1ccc(N2CCOCC2)cc1	Gal4-VP16 FLuc inconclusive, RORgamma inh 2.2µM, S2 tox inconclusive
Cc1cc(C)n(-c2nc(NCC(C)O)c3c4c(sc3n2)CCCC4)n1 (configuration not stated)	Gal4-VP16 FLuc 1µM, RORgamma inh inconclusive
CC1Cc2ccccc2N1S(=O)(=O)c1cccc(C(=O)NCc2ccncc2)c1 (configuration not stated)	TGFb inhibitor inconclusive (no result: Gal4-VP16 FLuc, RORgamma inh)
NNC(=O)CSc1c(-c2ccccc2)c2cc(Cl)ccc2[nH]c1=O	none
O=S(=O)(c1ccc(Cl)cc1)c1nnn2c1nc(NCc1ccccc1)c1sccc12	none (no result: Gal4-VP16 FLuc, RORgamma inh, ATXN2 expr inh, S2 tox)
O=[N+]([O-])c1ccc(/C=N/Nc2ncccc2[N+](=O)[O-])s1	HepG2 viability 5µM (no result: Gal4-VP16 FLuc, RORgamma inh)
Cc1[nH]n(-c2ccccc2)c(=O)c1C(=O)c1ccc(Cl)cc1	RORgamma inh 11µM
CSc1ccc(CCNC(=O)C(C)n2c(C)c3cnn(-c4ccccc4)c(=O)c3c2C)cc1 (configuration not stated)	none (no result: Gal4-VP16 FLuc, RORgamma inh)
CCOC(=O)C1(C)CCN1C(=O)c1ccc(C)cc1 (configuration not stated)	none (no result: Gal4-VP16 FLuc, RORgamma inh)
O=C(c1ccc(C(F)(F)F)cc1)N(Cc1cc2ccc(F)cc2nc1N1CCOCC1)C1CC1	none (no result: Gal4-VP16 FLuc, TGFb inhibitor, HepG2 viability, RORgamma inh, ATXN2 expr inh)
CCCCCCCCCCCC(=O)OCC(O)C1OCC(O)C1O (configuration not stated)	none (no result: TGFb inhibitor, HepG2 viability, ATXN2 expr inh, S2 tox)
NC(=O)Nc1ccc(/C=C2\C=Cc3ccccc32)cc1	TGFb inhibitor inconclusive (no result: Gal4-VP16 FLuc, RORgamma inh, ATXN2 expr inh, S2 tox)
NC(=O)c1c(NC(=O)CS(=O)(=O)c2ccc(Cl)cc2)sc2c1CCCC2	TGFb inhibitor inconclusive (no result: Gal4-VP16 FLuc, RORgamma inh, ATXN2 expr inh, S2 tox)
CC[C@H](C)[C@H](NC(=O)CNC(=O)[C@H](CCCNC(=N)N)NC(=O)CNC(=O)[C@@H](NC(=O)[C@H](Cc1ccc(O)cc1)NC(=O)[C@H](Cc1c[nH]c2ccccc12)NC(=O)[C@H](C)NC(=O)[C@@H]1CCCN1C(=O)[C@H](CC(N)=O)NC(=O)[C@@H](NC(=O)[C@H](CC(=O)O)NC(=O)[C@@H]1CCCN1C(=O)[C@@H](N)[C@@H](C)O)[C@@H](C)CC)[C@@H](C)O)C(=O)N[C@@H](CCCNC(=N)N)C(=O)N1CCC[C@H]1C(=O)N[C@H](C(=O)NCC(=O)N[C@@H](CCCNC(=N)N)C(=O)N[C@@H](Cc1ccccc1)C(N)=O)C(C)C	none (no result: TGFb inhibitor, HepG2 viability, ATXN2 expr inh, S2 tox)
CCCN(CCC)Cc1c(C(=O)N/N=C/c2cccs2)nnn1-c1nonc1N	Gal4-VP16 FLuc inconclusive, RORgamma inh 13µM
CN1CCN(c2c(/C=N/O)c3ccccc3n2C)CC1	none
O=C(NN=C1c2ccccc2-c2ccccc21)c1ccccn1	Gal4-VP16 FLuc 4.47µM, RORgamma inh 3.16µM
CCc1ccc(C2Sc3ccccc3NC3=C2C(=O)c2ccccc23)cc1 (configuration not stated)	TGFb inhibitor 11µM, S2 tox 28µM (no result: Gal4-VP16 FLuc, RORgamma inh)
Cc1cccc(N2CCN(C(=O)c3cc4ccc5cccnc5c4[nH]3)CC2)c1C	TGFb inhibitor inconclusive (no result: Gal4-VP16 FLuc, RORgamma inh, ATXN2 expr inh, S2 tox)
COc1ccc(CN2CCNC(=O)C2CC(=O)N(C)CC2CCOCC2)cc1C (configuration not stated)	none (no result: Gal4-VP16 FLuc, RORgamma inh)
COc1ccccc1NS(=O)(=O)c1cccc(C(=O)N/N=C/c2cn(-c3ccccc3)nc2-c2ccccc2)c1	Gal4-VP16 FLuc 6.31µM, RORgamma inh 1.58µM, S2 tox inconclusive
CCc1nc2c(OCc3ccc(F)c(F)c3)cccn2c1N(C)C(=O)c1ccc(C)cc1	TGFb inhibitor inconclusive (no result: Gal4-VP16 FLuc, RORgamma inh)
CC(=O)c1cccc(NC(=O)c2oc(=O)c3ccccc3c2-c2ccccc2)c1	TGFb inhibitor inconclusive (no result: Gal4-VP16 FLuc, RORgamma inh)
CCCc1c(C(=O)N/N=C(\C)c2ccc(O)cc2)nnn1-c1nonc1N	none
CCc1cc(-c2n[nH]c(=S)n2C(C)c2ccccc2)cs1 (configuration not stated)	none
Oc1ccc(-c2cnc(-c3ccc(O)cc3)nc2)cc1	Gal4-VP16 FLuc inconclusive, RORgamma inh 2.51µM, ATXN2 expr inh inconclusive, S2 tox inconclusive
CCCC(=O)NC(=S)Nc1ccc(C(C)=O)cc1	Gal4-VP16 FLuc inconclusive, RORgamma inh 16µM
C=C1C(=O)c2sccc2C(c2ccc(OC)c(OC)c2)C1COC(C)=O (configuration not stated)	TGFb inhibitor 0.71µM, HepG2 viability 4.5µM, ATXN2 expr inh inconclusive (no result: Gal4-VP16 FLuc, RORgamma inh, S2 tox)
CN(C)CCCN(C(=O)COc1ccccc1)c1nc2ccc(F)cc2s1	none (no result: ATXN2 expr inh)
COc1ccc(NS(=O)(=O)c2ccc(-n3cnnn3)cc2)cc1OC	Gal4-VP16 FLuc 10µM (no result: ATXN2 expr inh)
CC1=C(C(=O)Nc2cccc(Cl)c2C)C2(CCCCCC2)OC1=O	none (no result: Gal4-VP16 FLuc, RORgamma inh)
Cc1ccc2c(c1)Oc1ccc(NC(=O)CCl)cc1C(=O)N2	Gal4-VP16 FLuc 18µM, TGFb inhibitor 14µM, HepG2 viability 8.9µM, RORgamma inh 10µM, ATXN2 expr inh inconclusive, S2 tox 10µM
N#Cc1ccccc1NC(=S)Nc1ccc(F)cc1	Gal4-VP16 FLuc 20µM, RORgamma inh 17.8µM
COc1cc(CNCc2ccccn2)ccc1OCc1ccccc1Cl	Gal4-VP16 FLuc inconclusive, RORgamma inh 14µM
CCOC(=O)C=C[C@H](C[C@@H]1CCNC1=O)NC(=O)[C@@H](CC(=O)[C@@H](NC(=O)c1cc(C)on1)C(C)C)Cc1ccc(F)cc1	none (no result: Gal4-VP16 FLuc, TGFb inhibitor, HepG2 viability, RORgamma inh, S2 tox)
Cc1nc2ccn(Cc3ccco3)c(=O)c2cc1C(=O)N1CCN(c2ccccc2F)CC1	TGFb inhibitor inconclusive (no result: Gal4-VP16 FLuc, RORgamma inh, ATXN2 expr inh, S2 tox)
CCOC(=O)Cc1csc(NC(=O)c2cc(C)on2)n1	none (no result: Gal4-VP16 FLuc, RORgamma inh)
CCc1ccc(-n2c(C)n[nH]c2=S)cc1	Gal4-VP16 FLuc inconclusive, RORgamma inh 10µM
CC1CC(C)CN(C(=S)SCc2nc(N)nc(Nc3ccccc3)n2)C1 (configuration not stated)	Gal4-VP16 FLuc inconclusive, TGFb inhibitor inconclusive, RORgamma inh 5.6µM
Cc1ccc(NC(=O)CN(C)C(=O)c2cccnc2Nc2cccc(C(F)(F)F)c2)cc1	Gal4-VP16 FLuc 13µM, TGFb inhibitor inconclusive, RORgamma inh inconclusive, S2 tox inconclusive
